The list is not random: actives were taken first. Their share in the collection is about 0.4%.
FMDV antiviral: shows antiviral activity against foot and mouth disease virus. Potency, µM (top dose mostly 57.5 µM), inactives show at the highest dose activity change, negative = inhibition, hits mostly inhibitors. actives 0.23% (n = 120,000). AID 1745856. FMDV antiviral cell assay, firefly luciferase signal; also: nearly all actives have a fitted effect of over 60% in size
FMDV RLuc: antivirals against foot and mouth disease virus replicon; FMDV replicon cells, Renilla luciferase signal; actives 0.32% (n = 120,000); AID 1745857; Potency, µM (doses to about 57.5 µM), for the others: at the highest dose activity change, negative = inhibition, hits mostly inhibitors; also: nearly all actives have a fitted effect of over 55% in size
Numbers without * were called inactive; [ ] = another dose, or the depositor's remark. Calls follow the shape of the full dose curve. % is scaled to controls: 0 for no effect and ±100 for the full control effect; potency is read from the fitted curve at half-maximal effect.

CC(C)c1ccc(NC(=O)Cn2c(=O)oc3cc(S(=O)(=O)N4CCCC4)ccc32)cc1 was read as FMDV antiviral 6.31µM* and FMDV RLuc inconclusive.
Screening CCN(CC)C(C)CN1c2ccccc2Sc2ccccc21 (stereo not given) returned FMDV antiviral 16.5%[11.5 µM] and FMDV RLuc -1.1%.
For CCCCOc1ccc(C(=O)C(CCC(CNC(C)(C)C)C(=O)c2ccc(OCCCC)cc2)CNC(C)(C)C)cc1 (stereo not given) the results were FMDV antiviral inconclusive and FMDV RLuc 28.2µM*.
`CCOC(=O)c1ccc(NC(=O)c2cnn3c(=O)c4c(n(CC)c23)CCN(Cc2ccc(OC)cc2)C4)cc1` gave FMDV antiviral -14.7% and FMDV RLuc 7.8%.
O=C(Nc1nc(-c2ccc(Cl)cc2)cs1)C1CCN(C(=O)c2ccoc2)CC1 was read as FMDV antiviral inconclusive and FMDV RLuc 10µM*.
Screening CCCCCOc1ccc(C(=O)O)cc1 returned FMDV antiviral 0.0% and FMDV RLuc 12.2%.
For Cc1cc(C(=O)Cn2cnc3c2c(=O)n(C)c(=O)n3C)c(C)n1C the results were FMDV antiviral 0.0% and FMDV RLuc 41.8%.
Screening CCCCN(CC)C(=O)C1CCCN(c2ncnc3onc(C)c23)C1 (stereo not given) returned FMDV antiviral -27.6% and FMDV RLuc inconclusive.
COc1cc(CCC(=O)OCc2ccc(Cl)cc2)cc(OC)c1OC was read as FMDV antiviral 1.4% and FMDV RLuc -18.3%.
`CC(C)c1ccc(NC(=O)CSc2nc(=O)n(Cc3cccnc3)c3c2CCC3)cc1` gave FMDV antiviral inconclusive and FMDV RLuc 8.91µM*.
Screening Cn1c(=O)c2c(ncn2CCCOc2ccccc2)n(C)c1=O returned FMDV antiviral 9.9% and FMDV RLuc -5.5%.
Screening N#Cc1nc(-c2ccco2)oc1N1CCN(C(=O)c2ccccc2Cl)CC1 returned FMDV antiviral -8.0% and FMDV RLuc 0.3%.
CCCCOC(=O)Nc1ccccc1N=C1CCC/C1=C\c1ccccc1 was read as FMDV antiviral 0.0% and FMDV RLuc 16.4%.
`O=C(NCc1ccccc1)c1cc2ccccc2[nH]1` gave FMDV antiviral 6.9% and FMDV RLuc 0.0%.
For Cn1nc(CC(=O)Nc2ccc(F)cc2Cl)c2ccccc2c1=O the results were FMDV antiviral inconclusive and FMDV RLuc 7.08µM*.
For CSc1ccc(NC(=O)c2ccc3c(c2)NC(=O)CCS3)cc1 the results were FMDV antiviral inconclusive and FMDV RLuc 10µM*.
Screening O=[N+]([O-])c1ccc(N/N=C/c2c[nH]c3ccccc23)c(S(=O)(=O)Nc2ccc(Cl)cc2)c1 returned FMDV antiviral 25.1µM* and FMDV RLuc -92.9%.
For O=C(CSc1nc(=O)n(Cc2cccnc2)c2c1CCC2)Nc1cccc(Cl)c1 the results were FMDV antiviral -3.3% and FMDV RLuc 18.7%.
`CS(=O)(=O)N1CCc2cc(C(=O)c3cc4cc(Br)ccc4o3)ccc21` gave FMDV antiviral 20µM* and FMDV RLuc 1.7%.
O=C(CCSc1ncnc2sc3c(c12)CCCC3)Nc1ccc(F)cc1 was read as FMDV antiviral 6.9% and FMDV RLuc 17.8%.
Screening CCOc1ccc(-c2nc3ccccc3c(C(=O)O)c2C)cc1 returned FMDV antiviral 54.8% and FMDV RLuc -5.9%.
Screening CCCOc1ccc(C(=O)Nc2ccc(NC(=O)c3ccc(Br)cc3)cc2)cc1 returned FMDV antiviral 6.8% and FMDV RLuc -7.7%.
`O=C1CSc2ccc(C(=O)Nc3ccccc3)cc2N1` gave FMDV antiviral 170.8% and FMDV RLuc 5.3%.
`N#Cc1c(NC(=O)c2ccnn2C(F)F)sc2c1CCCCC2` gave FMDV antiviral inconclusive and FMDV RLuc 5.01µM*.
Screening CSCCCNC(=S)NC1CC(C)(C)NC(C)(C)C1 returned FMDV antiviral 4.2% and FMDV RLuc 7.8%.
`COc1ccc(-c2onc(C)c2C)cc1S(=O)(=O)N(C)Cc1ccco1` gave FMDV antiviral 31.6µM* and FMDV RLuc inconclusive.
Screening O=[N+]([O-])c1ccc(C(=C(c2ccccc2)c2ccccc2)c2ccc([N+](=O)[O-])cc2)cc1 returned FMDV antiviral 2.51µM* and FMDV RLuc 3.16µM*.
Screening Cc1ccc(C)c(-c2csc(Nc3ccc(S(=O)(=O)Nc4nc(C)cc(C)n4)cc3)n2)c1 returned FMDV antiviral -20.5% and FMDV RLuc 61.9%.
`Cc1ccc(OCC(=O)Nc2nc(-c3ccc(Br)s3)ns2)cc1C` gave FMDV antiviral -0.9% and FMDV RLuc -11.1%.
CCn1c(SCC(=O)Nc2ccccc2C(=O)OC)nc2ccsc2c1=O was read as FMDV antiviral -12.3% and FMDV RLuc 8.7%.
For Cc1ccccc1-n1c(/C=C/c2c(C)n(C)c3ccccc23)nc2ccccc2c1=O the results were FMDV antiviral 1.8% and FMDV RLuc -11.6%.
`COc1cc(/C=C2\NC(=O)NC2=O)c(Br)cc1OCC(=O)O` gave FMDV antiviral -15.3% and FMDV RLuc -8.0%.
CCCCN(C)C(=O)C1CCCN(c2ncnc3onc(C)c23)C1 (stereo not given) was read as FMDV antiviral inconclusive and FMDV RLuc 2µM*.
For CN(C)CCCNC(=O)c1cc(-c2ccccc2)nc2ccccc12 the results were FMDV antiviral -10.6% and FMDV RLuc -13.6%.
CN(Cc1ccc2ccccc2c1)C(=O)CN(C)c1ncnc2nc[nH]c12 was read as FMDV antiviral 31.6µM* and FMDV RLuc inconclusive.
CCC(C)c1ccc(-c2csc(NC(=O)c3cnc4c(c3)c(=O)n(C)c(=O)n4C)n2)cc1 (stereo not given) was read as FMDV antiviral 119.2% and FMDV RLuc -7.7%.
Screening N#Cc1ccccc1COc1ccc(Cl)c2ccccc12 returned FMDV antiviral 0.0% and FMDV RLuc 23.0%.
O=C(Nc1nc(-c2cc3ccccc3oc2=O)cs1)c1ccc(Cl)cc1 was read as FMDV antiviral -5.9% and FMDV RLuc -12.0%.
`Cc1cccc(-c2nnc(SCCC(=O)O)o2)c1` gave FMDV antiviral 1µM* and FMDV RLuc -8.9%.
`O=C(O)CNS(=O)(=O)c1ccc(Cl)c(C(F)(F)F)c1` gave FMDV antiviral -6.6% and FMDV RLuc -0.1%.
For COc1ccc(Cn2c(CCC(=O)Nc3ccc(C)cc3C)nc3cccnc32)cc1 the results were FMDV antiviral -10.7% and FMDV RLuc -2.9%.
`Cc1ccc(C)c(-c2csc(Nc3ccc(S(N)(=O)=O)cc3)n2)c1` gave FMDV antiviral inconclusive and FMDV RLuc 17.8µM*.
For N#CCOc1ccc(COc2cccc(C#N)c2)cc1 the results were FMDV antiviral 111.1% and FMDV RLuc 7.7%.
`Cc1c(C)c2ccc(OCC(=O)C(C)(C)C)c(C)c2oc1=O` gave FMDV antiviral 116.7% and FMDV RLuc 29.7%.
For CC(C)c1cnc2c(c1SCC(=O)O)c(=O)n(C)c(=O)n2C the results were FMDV antiviral -13.8% and FMDV RLuc -4.2%.
Screening Cc1cccc(Cn2c(NCCN3CCOCC3)nc3c2c(=O)n(C)c(=O)n3C)c1 returned FMDV antiviral 15.3% and FMDV RLuc 4.3%.
`CC(=O)c1cn(CCOc2ccccc2F)c2ccccc12` gave FMDV antiviral inconclusive and FMDV RLuc 8.91µM*.
`CC(=O)c1c(C)[nH]c(C(=O)OC(C)c2nc(-c3ccccc3)no2)c1C` (stereo not given) gave FMDV antiviral inconclusive and FMDV RLuc 28.2µM*.

Screening results: PubChem BioAssay, National Center for Advancing Translational Sciences (NCATS)
